According to PubChem BioAssay AID463200 (Sanford-Burnham Center for Chemical Genomics, 2010):
This is one part of the list. Unmarked numbers belong to inactive results. Activity calls are given as the source filed them. Rule as the data show it: active = z-score above about 6.3; inactive = the rest.

Experiment: toxicity to mouse AML12 liver cells – imaging, DAPI nuclear morphology imaging, counter-screen for hepatic lipid droplet formation project (AID 463200);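 also: compound exposure lasted overnight at 37 °C before fixation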
Conditions: AML12 mouse hepatocytes, DAPI nuclear morphology cytotoxicity imaging; at 5 µM; stronger effect = higher value; cells fed 100 µM oleate overnight

Row | Compound | z-score
1 | COc1ccc(C(C(=O)NC(C)(C)C)N(Cc2ccc(F)cc2)C(=O)CCC(=O)Nc2cc(C)on2)cc1 (stereo unspecified) | -0.0925
2 | CCOC(=O)C1=C(CC)OC(N)=C(C#N)C1c1ccc(F)cc1F (stereo unspecified) | -0.275
3 | O=[N+]([O-])c1ccccc1N/N=C1\CCc2ccccc21 | -0.00245
4 | Cc1cc(C(=O)NC2CCCc3c2cnn3-c2cccc(C)c2C)c(C)o1 (stereo unspecified) | 0.206
5 | CCOc1ccc(CCNC(=O)CCc2nnc3ccc(N4CCCC4)nn23)cc1OCC | -0.773
6 | Cn1c(=O)[nH]c(=O)c2c1nc(N1CCN(C(c3ccccc3)c3ccccc3)CC1)n2CCO | 0.0379
7 | COc1cc(/C=N/NC(=O)Nc2ccccc2)ccc1OCCOc1ccccc1C | 4.44
8 | Cc1c(C(=O)NCc2ccccc2)cnn1-c1ccccc1 | -0.784
9 | CCCN(CCC)c1ccc(C(O)c2nnc(-c3ccccc3)o2)cc1 (stereo unspecified) | -0.662
10 | CC(NC(=O)c1cccc2ccccc12)c1ccc2c(c1)CCCC2 (stereo unspecified) | 8.48 (active)
11 | CCCN(CCC)c1nc2c(C)cccn2c(=O)c1/C=C1/SC(=S)N(Cc2ccco2)C1=O | -0.326
12 | CCOc1ccc(CCNC(=O)Nc2ccccc2)cc1OCC | -0.203
13 | COc1ccc(Cl)cc1NC(=O)CN(C)C(=O)CCCc1c[nH]c2ccccc12 | 0.989
14 | CC(C)(C)NC(=O)Cn1cnc2cc([N+](=O)[O-])ccc2c1=O | -1.05
15 | CCCc1ccc(-c2csc(NC(=O)Cc3cccs3)n2)cc1 | -0.171
16 | O=C1Nc2ccc(Br)cc2/C1=N/N=C/C1=C(N2CCOCC2)C(=C\c2ccccc2)/CC1 | -1.9
17 | COCCCNC(=O)CN1C(=O)CSc2ccc(S(=O)(=O)N3CCOCC3)cc21 | -0.296
18 | CN(C)c1ccc(Nc2c3c4c(cccc4n(C)c2=O)C(=O)c2ccccc2-3)cc1 | 0.335
19 | O=C(CN1CCc2cc3c(cc2C1)OCCCO3)Nc1ccccc1 | 0.947
20 | Cc1ccc(N2C(=O)C(NC(=O)c3c(F)cccc3F)(C(F)(F)F)C3=C2CC(C)(C)CC3=O)cc1 (stereo unspecified) | -0.996
21 | COc1ccc(OC)c(-c2csc(-c3cccs3)n2)c1 | -0.885
22 | COc1ccc(/C=C(\NC(=O)c2ccc(OCC(C)C)cc2)C(=O)OCc2ccco2)cc1 | -0.0226
23 | CCc1ccc(NC(=O)C(C)OC(=O)/C=C/c2cccc([N+](=O)[O-])c2)cc1 (stereo unspecified) | 1.35
24 | Cc1cc(NC(=O)CSc2nc(C(C)C)nc3sc4c(c23)CCC(C)C4)no1 (stereo unspecified) | -0.355
25 | CCCCN1C(=O)/C(=C/C=C2/C=Cc3ccccc3N2CC)SC1=S | -0.15
26 | COc1cccc(/C=C(/CC(=O)Nc2ccc(N3CCOCC3)cc2)c2nc3ccccc3s2)c1 | 0.0842
